High-throughput results deposited in PubChem by National Center for Advancing Translational Sciences (NCATS).
In the library only some 5% were active in any assay of this set; here they are far more common.
LmPK inhibitor – blocks Leishmania mexicana pyruvate kinase activity; Q27686; purified LmPK, Kinase-Glo ATP luminescence, 1 h; Potency, µM (highest dose often 57.5 µM), for inactives: at the highest dose activity change, negative = inhibition, most hits filed as inhibitors; hit rate 0.37% among 290,000; further: potency means the concentration at half of the fitted maximal effect
Target sequence (Q27686 whole entry, looked up): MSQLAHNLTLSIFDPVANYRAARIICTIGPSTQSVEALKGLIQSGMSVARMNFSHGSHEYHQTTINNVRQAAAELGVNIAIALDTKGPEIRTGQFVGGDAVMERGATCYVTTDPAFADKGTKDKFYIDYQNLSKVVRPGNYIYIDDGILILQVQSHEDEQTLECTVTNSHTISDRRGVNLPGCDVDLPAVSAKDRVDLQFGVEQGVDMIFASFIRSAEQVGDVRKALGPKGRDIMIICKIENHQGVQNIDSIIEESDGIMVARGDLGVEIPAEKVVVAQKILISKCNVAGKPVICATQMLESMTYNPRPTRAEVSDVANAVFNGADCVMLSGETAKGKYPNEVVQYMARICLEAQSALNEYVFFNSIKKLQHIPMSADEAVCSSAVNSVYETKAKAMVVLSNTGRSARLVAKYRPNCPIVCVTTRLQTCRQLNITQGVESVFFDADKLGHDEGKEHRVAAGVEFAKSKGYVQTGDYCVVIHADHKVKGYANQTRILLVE
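Pyruvate kinase activity monitored as ATP production (luciferase luminescence). Conditions: 0.1 nM enzyme, 0.5 mM PEP, 0.1 mM ADP, 1 h, RT; normalized against uninhibited and no-enzyme wells.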
VACV Venus inh – vaccinia inhibition (Venus reporter); Potency, µM (titrated, usually from 36.5 µM), for the others: at the top dose activity change, negative = inhibition, hits mostly inhibitors; AID 720580; Vaccinia virus Venus reporter expression, fluorescence; hit rate 0.46% among 330,000; calls by dose curve; tested in A549 cells; further: potency means the concentration at half of the fitted maximal effect; nearly all actives have a fitted effect of over 30% in size
Tb PYK inh – inhibitors of Trypanosoma brucei pyruvate kinase; Q57TT1; TbPYK enzyme, Kinase-Glo Plus ATP luminescence, 45 min; Potency, µM (series often up to 76.8 µM), for the others: top-dose activity, negative = inhibition, hits mostly inhibitors; hit rate 0.12% among 410,000; further: potency means the concentration at half of the fitted maximal effect; nearly all actives have a fitted effect of over 50% in size
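In this concentration-response screen, enzyme-free wells defined baseline while DMSO plates tracked drift. Each reaction combined TbPYK, substrate, compound and 130 uM ADP for 45 min at room temperature. Kinase-Glo Plus luminescence gave the signal.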
VACV mCherry inh – vaccinia inhibition (mCherry reporter). Vaccinia virus mCherry reporter infection, fluorescence. Potency, µM (doses to about 36.5 µM), without a hit: top-dose activity change, negative = inhibition, actives largely listed as inhibitors. hit rate 0.63% among 310,000. AID 720579; calls by dose curve; tested in A549 cells; further: potency means the concentration at half of the fitted maximal effect; nearly all actives have a fitted effect of over 35% in size
HCMV inh – blocks human cytomegalovirus replication; HFF cells, HCMV-luciferase reporter, 72 h; hits give low values; activity change, negative = inhibition, % at 57.5 µM; hit rate 4.5% among 410,000; in the data active means activity change below about -60%; inconclusive means no clear call, values can overlap the other calls; inactive means above about -39%
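After 16 h attachment at 37C, HFF cells received test compound and HCMV-luciferase (1 PFU/cell); reporter luminescence read 72 h later, data normalized against buffer-only and known inhibitor Salinomycin.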
Numbers without * were called inactive; i = inactive; u = inconclusive; x = not tested or not shown; + = active, no number; ! = not confirmed by another sample; [ ] = another dose, or the depositor's remark. Unless noted, the call rests on the fitted dose curve; in most records, active means well fitted curve in the direction sought with a large enough effect; inconclusive means small, poorly fitted or top-dose-only effect, or another doubt; inactive means no such curve, though single readings can be large; an effect the other way counts as inactive or inconclusive. On the % scale 0 is the no-effect control and ±100 the full control effect.

SMILES	LmPK inhibitor	VACV Venus inh	Tb PYK inh	VACV mCherry inh	HCMV inh
CCN(C(=O)c1sc2nc3n(c(=O)c2c1C)CCCCC3)c1ccccc1F	x	-16.9%	6.8%	-14.8%	3.0
Cc1ccc(NC(=O)Nc2nnc(SCC(=O)N3CCCCC3)s2)cc1	x	-9.4%[7.34 µM]	2.7%	-1.7%[7.34 µM]	-86.5*
Cc1cn([C@H]2C[C@H](O)[C@@H](CCC(=O)NCc3cccs3)O2)c(=O)[nH]c1=O	x	-6.9%	-4.3%	12.2%	4.1
CCOC(=O)C1(CCCc2ccccc2)CCN(C(=O)C2=C(C)OCCO2)CC1	3.1%	-17.8%	0.0%	-10.9%	-68.8*
C[C@H](CO)N1C[C@H](C)[C@H](CN(C)Cc2ccc(Oc3ccccc3)cc2)Oc2cc(Br)ccc2S1(=O)=O	x	-15.5%	6.6%	-5.5%	-109.2*
CC(C)N(Cc1nc(-c2ccccc2)no1)C(=O)COc1ccccc1	8.1%	-2.9%	0.4%	-18.6%	-3.0
Cc1cccc(NC(=O)[C@H](C)NC(=O)[C@@H]2Cc3ccccc3CN2C(=O)OC(C)(C)C)c1	10.5%	x	0.2%	x	-30.8
COc1cc(/C=C/c2ccc(O)cc2)cc(OC)c1	0.1%	9.4%	-4.8%	27.4%	12.6
COc1ccccc1-n1cnc(N)c1C(=O)c1ccccc1	-5.9%	u	1.4%	u	54.4
CCCCCCCCCCCCCCCC[n+]1ccc(C(N)=O)cc1	-0.7%	-15.3%	-10.3%	i	-85.5*
Nc1nc2cc(Br)ccc2o1	x	-12.8%	-4.0%	i	-20.7
CC1CC(C)CN(C(=O)COC(=O)/C=C/c2ccco2)C1 (stereo unspecified)	x	-9.7%	-3.7%	-11.7%	u
CN(C)c1ccc(-c2[nH][nH]c(=O)c2NC(=O)c2ccc3ccccc3n2)cc1	x	7.6%	1.2%	59.8%	-62.7*
Cc1sc2ncnc(NCC(O)c3ccccc3)c2c1C (stereo unspecified)	-11.2%	-14.8%	-1.2%	i	-73.8*
O=C(C1CCCN(c2ncnc3c2nc2n3CCCCC2)C1)N1CCN(c2ccc(Cl)cc2)CC1 (stereo unspecified)	-0.7%	u	5.0%	-17.1%	-83.3*
CCOC(=O)Cn1c2c(c(=N)c3c1CCC3)CCC2	2.2%	-19.1%	2.1%	-16.6%	2.5
Cc1ccc(OCC(=O)NNC(=S)NC(=O)c2cccs2)c(C)c1	8.3%	-16.9%	2.7%	i	8.7
CCC(C(=O)NC1CC1)n1nc(C)c2c(C)n(-c3ccc(C)cc3)nc2c1=O (stereo unspecified)	-2.7%	x	0.1%	x	u
Nc1ccc2c(c1)C(=O)C(=O)c1ccccc1-2	u	3.55µM*	u	x	-98.2*
CCCN1CCC(=NNc2ccc(S(=O)(=O)N3CCOCC3)cc2[N+](=O)[O-])CC1	-6.6%	-25.8%	3.1%	u	-73.1*
CCc1nn2cc(-c3ccccc3)nc2s1	11.2µM*	x	u	x	2.2
CCCN(CCC)CCCNC(=O)c1cn(CC)c2ccc(S(=O)(=O)N3CCc4ccccc4C3)cc2c1=O	0.0%	u	3.0%	u	-82.0*!
Cc1c(Cl)cccc1NC(=O)COC(=O)c1c2c(nc3ccccc13)CCN(Cc1ccccc1)C2	2.6%	u	-7.8%	11.2µM*	101.5
COc1ccc(-c2csc3ncnc(NCCCO)c23)cc1	-5.5%	-9.5%	-19.5%	i	-68.0*
CCCCNc1c(-c2cccc(OC)c2)nc2nc(C)cc(C)n12	x	-4.2%	2.6%	i	1.0
SMILES	LmPK inhibitor	VACV Venus inh	Tb PYK inh	VACV mCherry inh	HCMV inh
COC(=O)c1cn(C(=O)OC)c2ccccc12	-2.8%	0.3%	0.5%	-12.2%	7.5
O=C(CNC(=O)c1ccc(S(=O)(=O)N2CCCC2)cc1)N/N=C/c1ccc(Cl)cc1	1.4%	-5.6%	5.0%	-14.7%	11.6
CN(c1ccc(C(=O)N2CCN(Cc3ccc4c(c3)OCO4)CC2)cc1)S(=O)(=O)c1ccccc1	2.6%	x	-2.9%	x	-100.7*
CSCCC1NC(=O)N(CC(=O)Nc2c(C(C)C)cccc2C(C)C)C1=O (stereo unspecified)	-0.8%	-9.5%	-1.0%	-20.3%	19.7
CC1(C)CC(=NO)CC(C)(C)N1	-0.6%	-5.8%	-0.1%	-7.5%	53.7
O=C(Nc1ccccc1)c1ccc(S(=O)(=O)Nc2cccc(O)c2)cc1	-3.3%	x	8.1%	x	-31.9
O=C(CSc1nc(C2CC2)nc2ccccc12)Nc1ccccc1N1CCOCC1	2.5%	x	0.5%	x	-72.0*
Cc1ccc(C(=O)NCC(=O)NC2CCCCCC2)cc1	-5.4%	-22.3%	-7.3%	-23.7%	-96.7*
Cc1cc(N2CCOCC2)nc2ccc(NC(=O)CCC(=O)N3CCN(c4ccccc4F)CC3)cc12	0.5%	-19.8%	-7.6%	-13.6%	10.7
COc1cccc(OC)c1C(=O)Nc1ccc2c(c1)CCCN2S(=O)(=O)c1ccc(C)cc1	-7.5%	-6.4%	-21.8%	2.7%	-64.2*!
Cc1cccc(-c2nc(CN3CCN(C(=O)C4CCCO4)CC3)cs2)c1 (stereo unspecified)	-0.5%	-22.1%	-3.0%	-7.0%	7.1
CS(=O)(=O)c1ccc(Cl)c(NC(=O)CNC(=O)c2ccc3c(c2)OCO3)c1	x	-4.0%	4.1%	i	-61.3*
COc1cc(S(=O)(=O)N2CCCCC2)ccc1NC(C)=O	-1.4%	x	0.6%	x	-21.3
COCCNC(=O)C(c1ccc(C)o1)N(C(=O)c1snc(C(N)=O)c1N)c1cc(C)cc(C)c1 (stereo unspecified)	0.4%	u	-9.3%	-11.7%	-78.5*
Cc1cc(C)n(-c2ccc(C(=O)NCC(=O)Nc3cc(Cl)ccc3Cl)cc2)n1	x	x	-4.6%	x	+
O=C(Nc1c(-c2ccccc2)nc2ccccn12)c1ccccc1	3.7%	-12.8%	-3.4%	-19.7%	15.2
CCc1c(-c2ccccc2OC)ncn1Cc1cccc(-c2ccccc2)c1	x	u	x	u	-98.5*
CCc1ccc(NC(=O)CNC(=O)c2cn(-c3ccccc3OC)c(=O)c3ccccc23)cc1	10.2%	-29.9%	-3.5%	u	8.5
COc1cc(CNc2ccc(N3CCN(C(C)=O)CC3)cc2)ccc1OCc1ccc(F)cc1	-1.0%	-25.9%	0.0%	u	-72.9*
COn1c(C)c(C)c2c3nonc3ccc21	-0.6%	-8.5%	0.3%	-14.2%	-64.6*
Cc1ccc2oc(-c3ccc(NC(=O)c4cccc(F)c4)c(C)c3)nc2c1	x	-5.5%	3.1%	2.2%	66.2
COCCNC(=O)C(c1ccc(C)o1)N(Cc1ccco1)C(=O)c1snc(C(N)=O)c1N (stereo unspecified)	-3.5%	u	-8.9%	u	u
